Records with an inconclusive call do not appear. Calls of active or inactive are those of the source. Calls come from the whole dose curve; as a rule, active = well fitted cell-killing curve with a large enough effect; inconclusive = small, poorly fitted or top-dose-only effect, or effect the other way; inactive = flat fitted curve, though single readings scatter.
Tests used:
Test in all cases: Primary qHTS to identify gynecologic anti-cancer compounds using libraries of approved drugs and bioactive compounds (AID 1345084); note: nearly all actives have a fitted effect of over 55% in size
Conditions in all cases: Gynecologic cancer cell panel viability, ATPlite luminescence, 48 h; series mostly up to 57.5 µM
JEG-3 = test system: JEG-3
Method in brief: (§1)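 Cytotoxicity screen measuring ATP content by luciferase luminescence. Each compound is applied at five concentrations for 48 h at 37 C with 5% CO2.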

OV90 = test system: OV90
Method in brief: as §1

PA-1 = test system: PA-1
Method in brief: as §1

SKOV3 = test system: SKOV3
Method in brief: as §1

Tov-21-G = test system: Tov-21-G
Method in brief: as §1

Tov112D = test system: Tov112D
Method in brief: as §1
% is set by controls: 0 for no effect and ±100 for the full control effect.

CC1C(=O)OCC2=CCN3CCC(OC(=O)C(C)(O)C1(C)O)C23 (stereo not drawn)
inactive: Potency (JEG-3) | Potency (OV90) | Potency (PA-1) | Potency (SKOV3) | Potency (Tov-21-G) | Potency (Tov112D)

CO[C@H]1/C=C\O[C@@]2(C)Oc3c(C)c(O)c4c(O)c(c5c(nc6cc(C)ccn65)c4c3C2=O)NC(=O)/C(C)=C\C=C/[C@H](C)[C@H](O)[C@@H](C)[C@@H](O)[C@@H](C)[C@H](OC(C)=O)[C@@H]1C
inactive: Potency (JEG-3) | Potency (OV90) | Potency (PA-1) | Potency (SKOV3) | Potency (Tov-21-G) | Potency (Tov112D)

N#C[C@@H]1CCCN1C(=O)CNC12CC3CC(CC(O)(C3)C1)C2
inactive: Potency (JEG-3) | Potency (OV90) | Potency (PA-1) | Potency (SKOV3) | Potency (Tov-21-G) | Potency (Tov112D)

NC(=O)C(CCC(F)(F)F)N(Cc1ccc(-c2ncon2)cc1F)S(=O)(=O)c1ccc(Cl)cc1 (stereo not drawn)
inactive: Potency (JEG-3) | Potency (OV90) | Potency (PA-1) | Potency (SKOV3) | Potency (Tov-21-G) | Potency (Tov112D)

CC1(C)CC2=C3C=CC4C5(C)CCC(O)C(C)(C)C5CCC4(C)C3(C)CCC2(C)C(O)C1 (stereo not drawn)
inactive: Potency (JEG-3) | Potency (OV90) | Potency (PA-1) | Potency (SKOV3) | Potency (Tov-21-G) | Potency (Tov112D)

CC(C)S(=O)(=O)NC[C@H](C)c1ccc(NC(=O)c2cc(F)cc(F)c2)cc1
inactive: Potency (JEG-3) | Potency (OV90) | Potency (PA-1) | Potency (SKOV3) | Potency (Tov-21-G) | Potency (Tov112D)

COc1ccc(/C=C\C(=O)O)c(O[C@@H]2O[C@H](CO)[C@@H](O)[C@H](O)[C@H]2O)c1
inactive: Potency (JEG-3) | Potency (OV90) | Potency (PA-1) | Potency (SKOV3) | Potency (Tov-21-G) | Potency (Tov112D)

C=C(C(=O)O)C1CCC2(C)CCC(O)C(C)(O)C2C1 (stereo not drawn)
inactive: Potency (JEG-3) | Potency (OV90) | Potency (PA-1) | Potency (SKOV3) | Potency (Tov-21-G) | Potency (Tov112D)

COc1ccccc1Oc1ccc(N(Cc2cccnc2)S(=O)(=O)CC(F)(F)F)cc1
inactive: Potency (JEG-3) | Potency (OV90) | Potency (PA-1) | Potency (SKOV3) | Potency (Tov-21-G) | Potency (Tov112D)

CC(=O)c1c(O)cc(O[C@@H]2O[C@H](CO)[C@@H](O)[C@H](O)[C@H]2O)cc1O
inactive: Potency (JEG-3) | Potency (OV90) | Potency (PA-1) | Potency (SKOV3) | Potency (Tov-21-G) | Potency (Tov112D)

Cn1nnc(-c2ccc(-c3ccc(N4C[C@H](CO)OC4=O)cc3F)cn2)n1
inactive: Potency (JEG-3) | Potency (OV90) | Potency (PA-1) | Potency (SKOV3) | Potency (Tov-21-G) | Potency (Tov112D)

CCc1ccc(Cc2ccc3c(c2)[C@]2(OC3)O[C@H](CO)[C@@H](O)[C@H](O)[C@H]2O)cc1
inactive: Potency (JEG-3) | Potency (OV90) | Potency (PA-1) | Potency (SKOV3) | Potency (Tov-21-G) | Potency (Tov112D)

Cc1c(F)cc(C(=O)NC2CC2)cc1-c1c(F)cn2c(C(C)(C)C)nnc2c1F
inactive: Potency (JEG-3) | Potency (OV90) | Potency (PA-1) | Potency (SKOV3) | Potency (Tov-21-G) | Potency (Tov112D)

C[C@@H]1O[C@@H](O[C@H]2[C@H](O)[C@@H](O[C@@H]3O[C@H](CO)[C@@H](O)[C@H](O[C@@H]4O[C@H](CO)[C@@H](O)[C@H](O)[C@H]4O)[C@H]3O)[C@H](O[C@H]3CC[C@@]4(C)C(=CC[C@@H]5C4CC[C@@]4(C)C5C[C@@H]5OC6(CC[C@@](C)(CO[C@@H]7O[C@H](CO)[C@@H](O)[C@H](O)[C@H]7O)O6)[C@@H](C)[C@@H]54)C3)O[C@@H]2CO)[C@H](O)[C@H](O)[C@H]1OC1OC(CO)C(O)C(O)C1O (stereo partly drawn)
inactive: activity change, negative = cytotoxicity (JEG-3) 1.09% [at 6.55 µM] | activity change, negative = cytotoxicity (OV90) -1.64% [at 6.55 µM] | activity change, negative = cytotoxicity (PA-1) 10.2% [at 6.55 µM] | activity change, negative = cytotoxicity (SKOV3) -3.09% [at 6.55 µM] | activity change, negative = cytotoxicity (Tov-21-G) -0.0744% [at 6.55 µM] | activity change, negative = cytotoxicity (Tov112D) 5.26% [at 6.55 µM]

CO/N=C(/C(=O)N[C@@H]1C(=O)N2C(C(=O)O)=C(Cn3ccc(=N)n3CCO)CS[C@H]12)c1csc(N)n1
inactive: Potency (JEG-3) | Potency (OV90) | Potency (PA-1) | Potency (SKOV3) | Potency (Tov-21-G) | Potency (Tov112D)

CC1(C)CCC[C@]2(C)[C@H]3CC(=O)O[C@]3(C)CC[C@@H]12
inactive: Potency (JEG-3) | Potency (OV90) | Potency (PA-1) | Potency (SKOV3) | Potency (Tov-21-G) | Potency (Tov112D)

CC(=O)N[C@@H](CCCCN)C(=O)N(C)[C@@H](CC(C)C)C(=O)N[C@H](C(=O)N(C)[C@@H](Cc1ccccc1)C(=O)N[C@H](Cc1ccccc1)C(N)=O)C(C)C
inactive: activity change, negative = cytotoxicity (JEG-3) -0.179% [at 6.55 µM] | activity change, negative = cytotoxicity (OV90) -1.74% [at 6.55 µM] | activity change, negative = cytotoxicity (PA-1) 7.96% [at 6.55 µM] | activity change, negative = cytotoxicity (SKOV3) 0% [at 6.55 µM] | activity change, negative = cytotoxicity (Tov-21-G) 3.25% [at 6.55 µM] | activity change, negative = cytotoxicity (Tov112D) 6.63% [at 6.55 µM]

O=C(O)/C=C/c1ccc(O)c(O[C@@H]2O[C@H](CO)[C@@H](O)[C@H](O)[C@H]2O)c1
inactive: Potency (JEG-3) | Potency (OV90) | Potency (PA-1) | Potency (SKOV3) | Potency (Tov-21-G) | Potency (Tov112D)
